This note sets out measurements from PubChem BioAssay (NCATS).

A short description of assay [1]: Viability qHTS for spleen associated tyrosine kinase inhibitor (SYKi) naive MV4-11 cells (AID 1963823). Further: nearly all actives have a fitted effect of over 40% in size. The essentials:
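Viability of MV4-11 AML cells lacking prior SYK inhibitor exposure is scored by CellTiter-Glo luminescence following 72 hr compound incubation at 37 C, 5% CO2, seeded at 500 cells per well.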
On the technique in general: qHTS replaces the single test concentration by a dilution series.

The nature of assay [2]: Viability qHTS for spleen associated tyrosine kinase inhibitor (SYKi) drug resistant MV4-11 cells (AID 1963824). Further: nearly all actives have a fitted effect of over 35% in size. The essentials: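 SYK inhibitor-resistant MV4-11 AML cells, 500 per well, added to predispensed compounds and incubated 72 hr at 37 C, 5% CO2. Viability measured by CellTiter-Glo luminescence after 10 min at room temperature.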
Assay [3] can be described thus: Quantitative highthroughput screen to assess conditional lethalithy of NOMO1 cells grown in RPMI1640 with untreated serum (RPMI+s) (AID 1963876). Further: nearly all actives have a fitted effect of over 35% in size.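 On Viability: 100% = DMSO wells and 0% = empty wells without cells.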 Put shortly:
(§1)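 Each medium arm—HPLM with 10% dialyzed FBS, or RPMI1640 with 5 mM glucose and 10% untreated or dialyzed FBS—was screened against an 11-point, 3-fold compound titration for 48 h at 37 °C, with CellTiter-Glo luminescence as endpoint.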

Assay [4] can be described thus: Quantitative highthroughput screen to assess conditional lethalithy of NOMO1 cells grown in RPMI1640 with dialyzed fetal bovine serum (RPMI+ds) (AID 1963877). Further: nearly all actives have a fitted effect of over 30% in size.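 On Viability: series mostly up to about 46 µM; 100% = DMSO control wells and 0% = empty wells.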 Put shortly: as §1
A short description of assay [5]: Quantitative highthroughput screen to assess conditional lethalithy of NOMO1 cells grown in Human Plasma-Like Medium with dialyzed fetal bovine serum (HPLM+ds) (AID 1963878). Further: nearly all actives have a fitted effect of over 35% in size.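 On Viability: 100% = DMSO wells and 0% = empty wells on each plate.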 Put shortly:
as §1

Assay [6] in a line: Quantitative highthroughput screen to assess conditional lethalithy of P12 Ichikawa cells grown in Human Plasma-Like Medium with dialyzed fetal bovine serum (HPLM+ds) (AID 1963879). Further: nearly all actives have a fitted effect of over 35% in size. On Viability: series mostly up to about 46 µM. The following applies: Potency: viability. The essentials: as §1
Assay [7] in a line: Quantitative highthroughput screen to assess conditional lethalithy of P12 Ichikawa cells grown in RPMI1640 with dialyzed fetal bovine serum (RPMI+ds) (AID 1963880). Further: nearly all actives have a fitted effect of over 35% in size.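 On Viability: 100% = DMSO wells and 0% = empty wells on each plate.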 The following applies: Potency: P12-Ichikawa viability. Put shortly: as §1
Assay [8] in a line: Quantitative highthroughput screen to assess conditional lethalithy of P12 Ichikawa cells grown in RPMI1640 with untreated serum (RPMI+s) (AID 1963881). Further: nearly all actives have a fitted effect of over 35% in size.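 On Viability: series mostly up to about 46 µM; 100% = DMSO wells and 0% = empty wells without cells.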 The following applies: Potency: viability. Put shortly:
as §1

A short description of assay [9]: Quantitative highthroughput screen to assess conditional lethalithy of SEM cells grown in Human Plasma-Like Medium with dialyzed fetal bovine serum (HPLM+ds) (AID 1963882). Further: nearly all actives have a fitted effect of over 35% in size. On Viability: series mostly up to about 46 µM. Put shortly: as §1
Assay [10] can be described thus: Quantitative highthroughput screen to assess conditional lethalithy of SEM cells grown in RPMI1640 with unreated serum (RPMI+s) (AID 1963883). Further: nearly all actives have a fitted effect of over 35% in size.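 On Viability: 100% = DMSO wells and 0% = empty wells without cells.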 The essentials:
as §1

The nature of assay [11]: Quantitative highthroughput screen to assess conditional lethalithy of SEM cells grown in RPMI1640 with dialyzed fetal bovine serum (RPMI+ds) (AID 1963884). Further: nearly all actives have a fitted effect of over 35% in size.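 On Viability: series mostly up to about 46 µM; 100% = DMSO control wells and 0% = empty wells without cells.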 Put shortly: as §1
Assay [12] is described as follows: Cellular viability qHTS for adrenocortical cancer (ACC) cell line SW-13 (AID 1963989). Further: nearly all actives have a fitted effect of over 65% in size.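 On activity (max response): cells grown in serum-free medium with ITS supplement; on the % scale 0 is the no-effect control and ±100 the full control effect.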 Conditions: SW-13 ACC cells viability, CellTiter-Glo, 48 h; activity (max response): stronger effect = lower value. The essentials:
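IC50 and maximal-response values come from four-parameter logistic fits of titration data. SW-13 cells in serum-free medium received compounds (up to 46 uM final) for 48 h before CellTiter-Glo luminescence.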

Assay [13] is described as follows: Cellular viability qHTS for adrenocortical cancer (ACC) cell line NCI-H295R (AID 1963990). Further: nearly all actives have a fitted effect of over 60% in size. Put shortly: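 Adrenocortical carcinoma cells, suspended at 300 000 cells/mL in serum-free DMEM plus ITS, rested overnight before pin transfer of compound. After two days' incubation, ATP-dependent luminescence was recorded and curve-fitted.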

Values joined by “and” are separate entries in the source; they are usually repeats but may differ in a detail not shown here. Identical values can stand only once. Inconclusive results are not listed. Some structures have more than one record in an assay (separate samples or runs), and their calls can disagree. Active and inactive are the calls of the source. The call rests on the fitted dose curve; in most records, active means well fitted curve in the direction sought with a large enough effect; inconclusive means small, poorly fitted or top-dose-only effect, or another doubt; inactive means no such curve, though single readings can be large; an effect the other way counts as inactive or inconclusive.
Potency means the concentration at half of the fitted maximal effect.

`COc1ccc2[nH]cc(CCNC(C)=O)c2c1`: the Potency result in assay [1], in [2], in [3], in assay [4], in assay [5] and in assay [6] was “inactive” throughout. For the same molecule, the Potency entry in [7], in assay [8], in [9], in [10], in assay [11] and in assay [13] was “inactive” in each case. The activity (max response) in assay [12] was -5.05% (inactive) and -7.41% (inactive).

For `CCOc1cc2c(c(F)c1OCC)C(=N)N(CC(=O)c1cc(N3CCOCC3)c(OC)c(C(C)(C)C)c1)C2`, the Potency in assay [1] was 9.2 µM (active); in assay [2], 18.4 µM (active) and 4.68 µM (active). For the same molecule, the Potency entry in [3], in assay [4], in assay [5], in [6], in assay [7] and in assay [8] was “inactive” in each case.

Turning to `Cn1cnc(=N)c2[nH]cnc21`, the Potency entry in assay [1] and in assay [2] was “inactive” each time. The Potency in assay [3] is 7430 nM (active); in assay [4] it was 6620 nM (active); in assay [5], 4690 nM (active); in assay [6] it was 7430 nM (active); in assay [7], 7430 nM (active); in assay [8], 7430 nM (active). Also, the Potency in [9] was 3320 nM (active); in assay [10] it was 2350 nM (active); in assay [11], 3320 nM (active). Besides, in [12], the activity (max response) was 5.87% (inactive).

On to `O=c1cc[nH]c(=S)[nH]1`, for which the Potency result in assay [1] is “inactive”. Also, in [2], the Potency is 11.9 µM (active).

Take `COCCOC(=O)C1=C(C)NC2=C(C(=O)CC(c3ccccc3OC)C2)C1c1cccc(O)c1` (stereo not drawn): the Potency is 2.95 µM (active) and 4.11 µM (active) in assay [1]; 2.35 µM (active) and 5.8 µM (active) in assay [2]. In addition, the Potency result in assay [3] and in assay [4] was “inactive” in each case.

For the molecule `Clc1ccc2c(c1)C(N1CCNCC1)=Nc1ccccc1O2`, the Potency entry in assay [1], in assay [3], in assay [4], in assay [5], in [6] and in [7] was “inactive” in each case. The Potency result in assay [8], in assay [9], in assay [10] and in [11] was “inactive” throughout. Further, in [2], the Potency is 13.3 µM (active) and inactive. Moreover, the activity (max response) in assay [12] is -1.69% (inactive).

On to `C[C@@H]1C[C@H](O)/C=C/[C@H](O)[C@@H](O)CC(=O)O1`, for which the Potency entry in [1] and in [2] was “inactive” throughout.

As for `OC[C@H]1O[C@@H](OCCc2ccccc2)[C@H](O[C@@H]2OC[C@@H](O)[C@H](O)[C@H]2O)[C@@H](O)[C@@H]1O`, the Potency result in [1] and in [2] was “inactive” each time.

Turning to `CC(=O)N[C@@H](CC(C)C)C(=O)N[C@@H](CCC(=O)O)C(=O)N[C@@H](CCC(=O)O)C(=O)N[C@@H](CC(=O)O)C(=O)Nc1ccc2c(C(F)(F)F)cc(=O)oc2c1`, the Potency result in assay [1] and in [2] was “inactive” throughout.

Turning to `OCCCNc1cc(-c2ccnc(Nc3cccc(Cl)c3)n2)ccn1`, the Potency was 82 nM (active) and 83.3 nM (active) in assay [1]; 58 nM (active) and 66.1 nM (active) in assay [2]; 187 nM (active) in [3]; 209 nM (active) in [4]; 235 nM (active) in assay [5]; 662 nM (active) in assay [6]. The Potency in assay [7] was 469 nM (active); in assay [8], 526 nM (active); in assay [9], 166 nM (active); in assay [10], 235 nM (active); in [11], 209 nM (active); in assay [12], 447 nM (active). Further, the Potency in [13] was 316 nM (active).

As for `O=c1oc2c(O)c(O)cc3c(=O)oc4c(O)c(O)cc1c4c23`, the Potency result in assay [1], in assay [2], in assay [3], in assay [4], in assay [5] and in assay [6] was “inactive” throughout. For the same molecule, the Potency entry in [7], in assay [8], in assay [9], in assay [10], in assay [11] and in [13] was “inactive” each time. Moreover, the activity (max response) in assay [12] is 9.27% (inactive) and 2.22% (inactive).
